Values joined by “and” are separate entries in the source; they are usually repeats but may differ in a detail not shown here. Equal entries are not always repeated. Among all 16,000 compounds or so, about 5,100 (32%) were called active. Inconclusive results (about 25%) are left out. This is one part of the list. Unmarked numbers belong to inactive results. Calls follow the shape of the dose curve; as a rule, active = well fitted curve in the direction sought with a large enough effect; inconclusive = small, poorly fitted or top-dose-only effect, or effect the other way; inactive = no such curve, though single readings can be large or run the other way.
These molecules were tested against Cytochrome P450 3A4 (Homo sapiens) (UniProt P08684) (assay: Cytochrome panel assay with activity outcomes). Conditions: recombinant CYP, pro-luciferin dealkylation, luminescence, p450-cyp3a4; series mostly up to 57.1 µM.
Sequence of Cytochrome P450 3A4 (Homo sapiens) (P08684 whole entry, looked up): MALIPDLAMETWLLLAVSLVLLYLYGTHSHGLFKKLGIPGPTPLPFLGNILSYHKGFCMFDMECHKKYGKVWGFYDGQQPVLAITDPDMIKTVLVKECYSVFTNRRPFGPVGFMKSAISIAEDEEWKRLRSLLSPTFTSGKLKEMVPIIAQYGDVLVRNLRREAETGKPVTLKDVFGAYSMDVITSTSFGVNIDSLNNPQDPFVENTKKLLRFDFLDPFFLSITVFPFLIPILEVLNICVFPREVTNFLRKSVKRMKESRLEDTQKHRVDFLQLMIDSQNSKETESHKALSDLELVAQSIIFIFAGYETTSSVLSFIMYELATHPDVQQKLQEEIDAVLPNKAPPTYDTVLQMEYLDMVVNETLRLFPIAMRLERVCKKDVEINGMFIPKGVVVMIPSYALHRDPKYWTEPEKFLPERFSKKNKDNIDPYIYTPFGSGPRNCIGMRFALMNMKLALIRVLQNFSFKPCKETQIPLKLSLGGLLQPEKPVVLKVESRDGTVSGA
% is scaled to controls: 0 for no effect and ±100 for the full control effect.

Compound | AC50 | activity, negative = inhibition
O=C(O)[C@@H]1[C@@H](C(=O)NCc2cccnc2)[C@@H]2C=C[C@@H]1O2 |  | -21.1% [at 11.4 µM]
O=C(CN1C(=O)C2C3C=CC(C3)C2C1=O)Nc1ccc(C(=O)O)cc1 (configuration not stated) | inactive | 
C[C@@H]1[C@H]2CC[C@@H]3[C@@H]4CC=C5C[C@@H](N(C)C)CC[C@]5(C)[C@@H]4CC[C@@]32CN1C |  | 8.89% [at 25.6 µM]
COc1ccccc1N1CCN(Cc2cc(=O)n3ccsc3n2)CC1 | inactive | 
CN1CC(c2ccccn2)C2(SC(=S)N(Cc3ccccc3)C2=O)C12C(=O)Nc1ccccc12 (configuration not stated) | 4.47 µM (active) | 
CSc1nncn1/N=C/c1ccc2c(c1)OCO2 | 8.91 µM (active) | 
CC1=N/C(=C\c2ccc([N+](=O)[O-])cc2)C(=O)N1c1ccc(Br)c(C)c1 | 2.82 µM (active) | 
COc1c(/C=N/Nc2ccc([N+](=O)[O-])cc2[N+](=O)[O-])c(C)nn1-c1ccccc1 | inactive | 
Cc1cnc(CNc2ncnc3ccc(-c4ccccc4C(F)(F)F)cc23)cn1 | 2 µM (active) | 
COC(=O)[C@]1(C)CCC(c2ccc(C)cc2)=C(CC(=O)O)C1 |  | -9.37% [at 11.4 µM]
COCc1c(C(=O)OCC(=O)N2c3ccccc3NC(=O)C2(C)C)oc2ccccc12 | inactive | 
COc1cc2nc3c(c([Si](C)(C)C(C)(C)C)c2cc1OC)Cn1c-3cccc1=O | 3.98 µM (active) | 
COc1ccc(C[C@@](C)(N)C(=O)O)cc1OC |  | -53.3% [at 25.6 µM]
N#Cc1c(NC(=O)C2CC(c3ccccc3Cl)=NO2)sc2c1CCC2 (configuration not stated) | 5.01 µM (active) | 
CC(C)CN1CC2(CCN(C(=O)c3cccc(F)c3)CC2)C1 | inactive | 
CC(=O)N1CCC2(CCN(Cc3ccccc3)CC2)CC1 | inactive | 
Cc1ccc(NC(=O)N/C=C/c2ccc(Cl)cc2)cc1 | 0.0501 µM (active) | 
O=C(Nc1ccccc1)N1CCOCC1 | inactive | 
COc1ccc(CNc2nc(-c3c(C)noc3C)nc3ccccc23)c(OC)c1 | 2.51 µM (active) | 
NC(=O)/C(=C\c1ccncc1)c1cccc2ccccc12 | 3.16 µM (active) | 
Cc1cc(Cc2cc(C)cc(C(C)(C)C)c2O)c(O)c(Cc2cc(C)cc(C(C)(C)C)c2O)c1 |  | -19.8% [at 11.4 µM]
CO/N=C\[C@@H](NS(=O)(=O)c1ccc(C)cc1)[C@H](C)/C=C\CC(=O)OC |  | -67.3% [at 11.4 µM]

Compound | AC50 | activity, negative = inhibition
CCCNC(=O)CC(NS(=O)(=O)c1ccc(Cl)cc1)c1ccco1 (configuration not stated) | 22.4 µM (active) | 
CCCCOC(=O)Nc1ccccc1C(=O)OC |  | 20.6% [at 11.4 µM]
CC(C)Cn1cnc2c(SCc3ccc(Cl)cc3Cl)nc(N)nc21 | 3.98 µM (active) | 
COc1ccccc1CN1CCC2(CC1)CCN(C(=O)c1ccco1)CC2 | inactive | 
CC1(C)Cc2ccccc2C(N/N=C/c2cccc(F)c2)=N1 |  | 14.5% [at 2.29 µM]
O=C(CCN1C(=O)C2C3C=CC(C3)C2C1=O)NCCN1CCCc2ccccc21 (configuration not stated) | 3.98 µM (active) | 
COc1cccc(-c2csc(N3CCN(CC(=O)NNC(=O)c4ccc(Cl)cc4)CC3)n2)c1 | 11.2 µM (active) | 
Cc1ccc(S(=O)(=O)N2CCN(S(C)(=O)=O)C2)cc1 |  | -0.447% [at 11.4 µM]
CC(C)(C)NC(=O)C(Cc1ccccc1)NS(=O)(=O)c1ccc2c(c1)CCC(=O)N2 (configuration not stated) | 3.16 µM (active) | 
Cc1cccc(C)c1NC(=S)NC(=O)CCc1ccccc1 | 12.6 µM (active) | 
N#CC(CC(=O)O)=C(c1ccccc1)c1ccccc1 |  | 5.39% [at 11.4 µM]
CCOc1ccc(OCC)c(NC(=O)C2CCCN(S(=O)(=O)c3cccs3)C2)c1 (configuration not stated) | 5.62 µM (active) | 
Brc1ccc(-c2nnc(-c3cccc(Br)c3)o2)cc1 | inactive | 
CCCCCN1CC(O)=C(c2nc(-c3ccc(Cl)cc3)cs2)C1=N | inactive | 
O=C(Nc1cccc(-c2nc3ccccc3s2)c1)c1ccc2c(c1)OCO2 | 2.24 µM (active) | 
CCS(=O)(=O)N1CCC(C(=O)NCc2ccc(F)cc2Cl)CC1 | inactive | 
O=[N+]([O-])c1cccc(-c2nc(-c3ccccc3)c(-c3cccs3)[nH]2)c1 |  | -13.1% [at 2.29 µM]
CC(C)NC(=O)/C(=N\O)c1ccccc1 | inactive | 
O=C(O)c1ccc(NS(=O)(=O)Cc2ccccc2)cc1 |  | -11.2% [at 11.4 µM]
CC(=O)Nc1c(I)c(C(=O)N[C@H]2[C@@H](O)[C@H](O)[C@H](CO)O[C@@H]2O)c(I)c(N(C)C(C)=O)c1I | inactive | 
COC(=O)CSc1nc(C)cc(C(F)(F)F)c1C#N |  | -14.9% [at 2.29 µM]
CCOc1ccc(Cl)cc1CNCCNCCO | inactive | 

Compound | AC50 | activity, negative = inhibition
COc1ccccc1NC(=O)C1=C(C)Nc2nc(-c3ccc(N(C)C)cc3)nn2C1c1ccncc1 (configuration not stated) | 1.26 µM (active) | 
COCCNc1ncnc2ccc(-c3ccc(N(C)C)cc3)cc12 | 7.94 µM (active) | 
N[C@@H](Cc1ccc(O)c(O)c1)C(=O)O | inactive | 
Cc1cc(C2C(C#N)=C(N)OC3=C2C(=O)CC(C)(C)C3)c(C)s1 (configuration not stated) | 3.55 µM (active) | 
Cc1ccnn2cc3c(=O)n(C)c(=O)n(C)c3c12 | inactive | 
CCn1c(SCC(=O)c2ccc3ccccc3c2)nnc1-c1cccs1 | 3.98 µM (active) | 
CC1(C)CC(O)CC(C)(C)N1CC(O)COCCOc1ccc(Br)cc1 (configuration not stated) | inactive | 
Cc1ccc(NC(=O)C2(NC(=O)c3cccc(N4C(=O)CSC4c4ccccc4)c3)CCCCC2)cc1 (configuration not stated) | 2.82 µM (active) | 
CCC(Sc1nc2cc3c(cc2c(=O)n1Cc1ccco1)OCO3)C(=O)Nc1cccc(OC)c1 (configuration not stated) | 1.26 µM (active) | 
C#CCCCO/N=C1/C[C@@H](O)[C@@H](O)[C@@H]2[C@@H]3C(=O)N(Cc4ccccc4)C(=O)[C@H]3CC[C@@H]12 |  | -23.2% [at 11.4 µM]
CCC(=O)Nc1ccc(C(=O)CSc2nnc(-c3ccc(O)cc3)n2CC2CCCO2)cc1OC (configuration not stated) | 14.1 µM (active) | 
O=C(Nc1ccc(C(=O)Nc2ccc(C(=O)Nc3ccc(S(=O)(=O)O)c4cc(S(=O)(=O)O)cc(S(=O)(=O)O)c34)cc2)cc1)Nc1ccc(C(=O)Nc2ccc(C(=O)Nc3ccc(S(=O)(=O)O)c4cc(S(=O)(=O)O)cc(S(=O)(=O)O)c34)cc2)cc1 | inactive | 
COC(=O)[C@@]1(Cc2ccc(F)cc2)[C@H]2c3cc(C(=O)N4CCCC4)n(Cc4c(CO)[nH]cc(C)c4=O)c3C[C@H]2CN1C(=O)c1ccccc1 | 2 µM (active) | 
N#Cc1cc2nc(O)c(O)nc2cc1[N+](=O)[O-] | inactive | 
CC(=O)NC1=NC(=O)CS1 | inactive | 
CC(C)(N=NC(C)(C)C1=NCCN1)C1=NCCN1 |  | -8.65% [at 11.4 µM]
COc1cc(CN2CCCCC2)cc2cc(C(=O)O)c(=O)oc12 |  | -36.8% [at 11.4 µM]
Cc1cc(NC(=O)CSc2nnc(-c3ccccc3)n2Cc2ccco2)no1 | 15.8 µM (active) | 
Cc1ccc(NC(=O)CSCC(=O)Nc2ccc(N3CCOCC3)c(Cl)c2)cc1 | 3.55 µM (active) | 
O=C(CCN1CCCCC1)c1csc2ccccc12 |  | -13.8% [at 11.4 µM]
O=S(=O)(c1ccc(Br)cc1)N1CCN(S(=O)(=O)c2ccc(Br)cc2)CC1 |  | 0.222% [at 11.4 µM]
CCCCCCCCCn1cc(C(C)=O)c(=O)[nH]c1=O |  | -7.53% [at 2.29 µM]

Compound | AC50 | activity, negative = inhibition
Cc1ccc(S(=O)(=O)O/N=C2/CCCc3occc32)cc1 | inactive | 
Cc1cc(C)cc(-n2c(C)cc(C=C(C#N)C#N)c2C)c1 | inactive | 
Cc1cccc(CNc2nc(-c3ccc4c(c3)OCO4)nc3ccccc23)c1 | 0.398 µM (active) | 
COC(=O)c1c(NC(=O)C(C)(C)C)sc2c1C(C(=O)OC)CC2 (configuration not stated) | inactive | 
CN(C)/N=N\c1nc[nH]c1C(N)=O |  | -4.61% [at 25.6 µM]
COc1ccccc1CNc1ncnc2ccc(-c3ccoc3)cc12 | 15.8 µM (active) | 
O=C(c1ccncc1)N1CCC2(CCN(Cc3ccccc3)CC2)CC1 | 15.8 µM (active) | 
O=C1c2ccccc2S(=O)(=O)N1CCCCN1CCN(c2ncccn2)CC1 | inactive | 
CO[C@]1(NC(=O)CSCC#N)C(=O)N2C(C(=O)O)=C(CSc3nnnn3C)CS[C@H]21 | inactive | 
Nc1nc2c(ncn2COCCO)c(=O)[nH]1 | inactive | 
Cc1noc(C)c1C(=O)N1CCC[C@@]2(CCN(Cc3ccccc3)C2)C1 | 12.6 µM (active) | 
CCc1cc2c(nc1CC)CCN(CC/C(C)=N/O[C@@H](C)c1cn([C@H](CO)Cc3ccccc3)nn1)C2 | 3.16 µM (active) and 3.98 µM (active) | 
Cc1ccc(C(=O)O/N=C/c2c(Cl)n(C)c3ccccc23)cc1 | inactive | 
Cc1cccc(-n2c(Cn3nc(C)c([N+](=O)[O-])c3C)n[nH]c2=S)c1 |  | -17% [at 2.29 µM]
C=CCNc1nc(Cl)nc(Nc2ccc(OC)cc2)n1 | 14.1 µM (active) | 
NC(=O)c1ccc(NC(=O)C2CCCO2)cc1 (configuration not stated) | inactive | 
C=C1c2cccc(O)c2C(O)=C2C(=O)[C@@]3(O)C(O)=C(C(N)=O)C(=O)[C@@H](N(C)C)[C@@H]3[C@@H](O)[C@H]12 | inactive | 
O=C(CNc1cccc(Cl)c1)c1ccc(Cl)cc1 | inactive | 
CC[C@H](CO)NCCN[C@@H](CC)CO |  | 4.95% [at 25.6 µM]
Cc1noc(C)c1-c1ccc2ncnc(N3CCOCC3)c2c1 | 31.6 µM (active) | 
N[C@@H](Cc1ccccc1)C(=O)O |  | -6.07% [at 11.4 µM]

Source: PubChem BioAssay AID1851 (National Center for Advancing Translational Sciences (NCATS), 2009)
